Molecules are shown by their SMILES. A number with no mark means an inactive call. How the calls were made is not given here.

The subject of this experiment is Phorbol Ester (mouse). The experiment can be described thus: PubChem AID 1788. Particulars: MDS Pharma lead profiling panel, radioligand binding, at 10 µM, stronger effect = higher value.

For the compound `CCOC(=O)N1CCC(NCCNC(=O)c2ccccc2C)CC1`, the inhibition is 25%.

For orientation: inhibition means the share of the control response that was lost under treatment.
